# The full list was thinned out, with hits kept by preference.
# ERK EGF inh = blocks ERK signaling stimulated by EGF. HEK293-V1b, EGF-stimulated phospho-ERK AlphaScreen. Potency, µM (doses to about 11.5 µM), for inactives: top-dose activity change, negative = inhibition, usual class: inhibitors. 130,000 compounds, 0.41% hits. AID 1454; active = well fitted inhibition curve with a large enough effect;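 note: plate controls were stimulated vehicle wells for no effect and unstimulated vehicle basal for full effect; nearly all actives have a fitted effect of over 55% in size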
#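 Phospho-ERK1/2 measured by AlphaScreen (SureFire) after 5 min 25 nM EGF stimulation of V1b-expressing HEK293 cells preincubated 30 min at 37C with titrated compounds; data scaled to DMSO and EGF controls, Hill-fitted AC50.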
# The depositor's hits bear a star; [ ] = dose if it differs, or a comment. Potency is the fitted concentration of half-maximal effect.
SMILES,ERK EGF inh
C[C@@H]1CCC2[C@](C)(CO)[C@@H](O)CC[C@]2(C)[C@]12CCC(CO)(CCO)O2 (stereo partly drawn),2.2%
CN(C)CCCN(C(=O)COc1ccccc1)c1nc2ccc(Cl)cc2s1,-1.8%
CC1CCC(C(C)C)[C@H](OC(=O)c2ccccc2)C1 (stereo partly drawn),16.9%
CCOC(=O)CC1=NN(c2ccccc2)C(=O)/C1=C\c1ccc(N(C)C)cc1,25.1µM*
CC(=O)OC1CC2C(C)(C)C(=O)C=C[C@]2(C)C2CC[C@@]3(C)C(c4ccoc4)OC(=O)C4O[C@@]43[C@]12C (stereo partly drawn),23.9%
COc1ccc(CCN2C(=S)N(C)C(=O)C2CC(=O)Nc2ccc(F)cc2)cc1 (stereo not drawn),-9.5%[57.5 µM]
CN(C)c1ccnc(-c2cccc(NS(C)(=O)=O)c2)n1,15.8%
CC(C)C[C@H](NC(=O)c1[nH]cnc1C(=O)Nc1ccc(CNC(=O)OC(C)(C)C)cc1)C(=O)OCc1ccccc1,-12.4%[57.5 µM]
COc1c(OC)c2occc2c2oc(=O)ccc12,7.8%
CCCCCCN(C(=O)CCCCCN1C(=O)NC(c2ccccc2-c2ccccc2)C(C(=O)OCc2ccccc2)=C1C)C(C(=O)NCCCC)c1ccc(OCC(=O)OC)c(C(=O)OC)c1 (stereo not drawn),-6.8%
O=C(O)c1ccc(N[C@@H]2OC[C@@H](O)[C@@H](O)[C@@H]2O)cc1,-8.8%
O=C(O)c1ccc(COc2ccc3ccccc3c2/C=C2/NC(=O)N(Cc3ccc(F)cc3)C2=O)cc1,35.5µM*
COC(=O)[C@@]1(Cc2ccc(OC)cc2)[C@H]2c3cc(C(=O)N4CCCC4)n(CCc4ccc(O)c(O)c4)c3C[C@H]2CN1C(=O)c1ccccc1,10.7%
O=C(N[C@@H](Cc1ccccc1)C(=O)OCc1ccccc1)c1nc[nH]c1C(=O)NC(c1ccccc1)c1ccccc1,39.8µM*
C/C(N)=C(/C#N)C(=O)COC(=O)Cc1coc2ccc3ccccc3c12,-1.6%
O=C(OCC1OC(OC(=O)c2cc(O)c(O)c(OC(=O)c3cc(O)c(O)c(O)c3)c2)[C@@H](OC(=O)c2cc(O)c(O)c(OC(=O)c3cc(O)c(O)c(O)c3)c2)C(OC(=O)c2cc(O)c(O)c(OC(=O)c3cc(O)c(O)c(O)c3)c2)C1OC(=O)c1cc(O)c(O)c(OC(=O)c2cc(O)c(O)c(O)c2)c1)c1cc(O)c(O)c(OC(=O)c2cc(O)c(O)c(O)c2)c1 (stereo partly drawn),7.94µM*
CC(C)(C)c1ccc(OCCOc2ccc(C(C)(C)C)cc2NC=O)c(NC=O)c1,31.6µM*
Cc1[nH]n(-c2ccccc2)c(=O)c1N=O,-7.7%
Cc1ccc2ncnc(NCCCCCC(=O)O)c2c1,-10.2%[57.5 µM]
CC(C)[C@@H](CC(=O)N[C@@H]1CCNC[C@H]1C(=O)N[C@H](CC(=O)N[C@@H](CCC(=O)O)CC(=O)O)Cc1c[nH]c2ccccc12)NC(=O)C[C@H](CO)NC(=O)[C@@H]1CCCC[C@H]1N,-14.6%
Cc1nc2scc(-c3ccccc3)c2c(=O)n1N=C1C=CC(=O)C=C1,0.6%
CC(=O)Nc1ccc(NC(=O)c2cccc3c2-c2ccccc2C3=O)cc1,-3.7%
COC(=O)/C(=N/Nc1ccccc1)N1CCCc2ccccc21,-0.8%
CN1CCN(c2ccc(NC(=O)COc3ccccc3[N+](=O)[O-])cc2)CC1,-5.6%
CN(C)CCCN(C(=O)c1ccc2c(c1)CCCC2)c1nc2ccc(Cl)cc2s1,20µM*
SMILES,ERK EGF inh
NCCC(=O)N[C@H](Cc1cnc[nH]1)C(=O)O,16.2%
COc1cc2c(cc1OC)-c1cc3cc(OC)c(OC)cc3c(=O)n1CC2,-14.1%
OC[C@@H](O)CN1CCN(c2ccccc2)CC1,9.8%[25.7 µM]
CCC/C=C(\CCC)C(NS(=O)(=O)c1cccc2cccnc12)c1ccc(-c2ccccc2)cc1 (stereo not drawn),8.5%
COc1ccc(C2c3c(ncn(CCCO)c3=N)Oc3ccc4ccccc4c32)cc1 (stereo not drawn),39.8µM*
CS(=O)(=O)N1CCC[C@@]2(CCN(C(=O)Nc3ccccc3)C2)C1,1.5%
CN(C)S(=O)(=O)c1cccc(NC(=O)c2cncc(Br)c2)c1,3.9%
CC(C)OC(=O)[C@@H]1CC[C@H](C)[C@@H](CCCC=O)O1,-15.3%
Cc1sc2ncnc(N/N=C/c3ccc(O)cc3)c2c1C,-2.2%
CC[C@H](C)[C@@H](NC(=O)O[C@H]1C(=O)c2ccc(OC)cc2O[C@@H]1c1ccc2c(c1)OCO2)C(=O)OC,-8.6%
COc1ccc2oc(C(=O)OCC(=O)NCCN3C(=O)CSC3=O)c(C)c2c1,1.9%
CCCCCCCCCCOCCC(=O)O,-1.1%
COc1ccc2c(c1)O[C@H](c1ccc3c(c1)OCO3)[C@@H](OC(=O)NS(=O)(=O)c1ccc(F)cc1)C2=O,6.9%
N#CC1(c2ccccc2)CCC(=O)N1c1ccccc1 (stereo not drawn),-1.0%[57.5 µM]
O=Cc1sc(=O)n(Cc2cccc(C(=O)O)c2)c1Cl,-4.1%[57.5 µM]
COC(=O)c1c(C(=O)OC)c(-c2ccc(Cl)cc2)n2c1CS(=O)(=O)C2,-13.1%
O=C(Nc1ccc(Cl)c(S(=O)(=O)N2CCOCC2)c1)c1ccc(OCC2CCCO2)cc1 (stereo not drawn),14.1µM*
Clc1ccc(CN2C3=NCCCN3c3ccccc32)cc1Cl,-1.8%
CC(=O)/C(=N/Nc1ccc(Br)cc1)N1CCCc2ccccc21,-3.2%[57.5 µM]
Cc1cc(N2CCC(C)CC2)nc(NCc2ccccc2)n1,-2.1%
CCCCNc1nc(C)nc2c1nc(-c1ccccc1)n2CC1CCN(C)CC1,-7.5%
COC(=O)[C@@]1(Cc2ccccc2)[C@H]2c3cc(C(=O)N(C)C)n(Cc4c(CO)[nH]cc(C)c4=O)c3C[C@H]2CN1C(=O)c1ccccc1,1.2%
N#Cc1cccc(CS(=O)(=O)c2ccccc2)c1,-3.5%
c1coc(CN(Cc2ccco2)c2ncnc3c2oc2ccccc23)c1,17.8µM*
COc1ccc(-c2nc(-c3ccccc3)oc2Nc2ccccc2C)cc1,-8.7%
CN1C/C(=N\S(=O)(=O)c2ccccc2)N(C)C1=O,12.1%
CN(C)CCCN(C(=O)c1sc2ccccc2c1Cl)c1nc2ccc(F)cc2s1,-0.3%
O=C1C=C(Nc2ccccc2)C(=O)c2ccccc21,25.1µM*
CC(Nc1ncnc2nc[nH]c12)c1ccccc1 (stereo not drawn),1.3%

# Screening data (PubChem BioAssay)
